Results as given in PubChem BioAssay AID602350 (Broad Institute, 2012).
Potency and affinity values are given separately. The source made the active and inactive calls.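 Rule for the calls: active = absorbance falls by 30% or more versus neutral controls, with a potency fitted within twice the top valid dose; inconclusive = no clear call, values can overlap the other calls; inactive = change opposite to expected direction, plus the rest.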

Biological target: Protein disulfide-isomerase (Homo sapiens) (UniProt P07237)
Assay: PDI inhibitors, insulin aggregation turbidity, dose response, biochemical, absorbance, cherry-picked samples (AID 602350)
Settings: recombinant PDI insulin aggregation, absorbance 650 nm, 90 min; series mostly up to 19.5 µM

Protein disulfide-isomerase (Homo sapiens), sequence (P07237 whole entry, looked up): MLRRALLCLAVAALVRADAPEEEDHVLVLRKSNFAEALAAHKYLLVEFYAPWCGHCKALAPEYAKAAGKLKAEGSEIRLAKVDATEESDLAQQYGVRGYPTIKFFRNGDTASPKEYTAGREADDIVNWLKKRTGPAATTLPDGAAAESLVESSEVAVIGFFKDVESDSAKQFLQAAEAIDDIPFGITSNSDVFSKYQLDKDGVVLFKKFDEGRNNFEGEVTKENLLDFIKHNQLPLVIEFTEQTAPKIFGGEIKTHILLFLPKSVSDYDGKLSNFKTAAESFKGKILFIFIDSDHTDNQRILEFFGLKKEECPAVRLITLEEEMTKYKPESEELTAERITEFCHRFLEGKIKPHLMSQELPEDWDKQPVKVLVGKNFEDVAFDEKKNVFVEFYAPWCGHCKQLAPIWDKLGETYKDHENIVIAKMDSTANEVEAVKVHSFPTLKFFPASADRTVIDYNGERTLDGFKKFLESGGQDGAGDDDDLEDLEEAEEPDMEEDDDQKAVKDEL

outcome, inactive:
COc1ccc(OC)c(CN2CCN(Cc3cc(=O)oc4cc(O)ccc34)CC2)c1
c1ccc(Cn2nnc3c(Nc4ccc5c(c4)OCO5)nc(C4CC4)nc32)cc1
CC1(C)CC[C@]2(C(=O)O)CC[C@]3(C)C(=CC[C@@H]4[C@@]5(C)CC[C@H](O[C@@H]6O[C@H](C(=O)O)[C@@H](O)[C@H](O[C@@H]7OC[C@H](O)[C@H](O)[C@H]7O)[C@H]6O)C(C)(C)[C@@H]5CC[C@]43C)[C@@H]2C1
O=c1cc(CSc2nnnn2-c2ccc(O)cc2)nc2sccn12
CCCCC1CCC(c2nc(-c3ccccn3)no2)CC1 (centres undefined)
Cc1ccc(NC(=O)NC(=O)CN2CCC(C(N)=O)CC2)c(C)c1
COc1cc(CCC(=O)OCC(=O)Nc2cc(S(=O)(=O)N3CCOCC3)ccc2Cl)cc(OC)c1OC
CCOC(=O)c1c(-c2ccccc2)oc2cc(Br)c(O)cc12
CCC1Nc2ncnc(N3CCCCC3)c2N(Cc2ccc(C)cc2)C1=O (centres undefined)
CCc1ccc2[nH]c(=O)c(CN(Cc3ccccc3OC)Cc3nnnn3Cc3ccco3)cc2c1
Cc1nnc(N/N=C/c2ccc(-c3ccccc3F)o2)n1N
CC(=O)N(C)C1(c2nnnn2CCOC(=O)Nc2ccc(Cl)cc2)CCCCC1
CCOc1ccc(NC(=O)CCc2nnc3ccc(N4CCN(C)CC4)nn23)cc1
CCOc1c(Cl)cc(CNC(C)(C)CC(C)(C)C)cc1OC
C[C@H](CO)N1C[C@H](C)[C@H](CN(C)Cc2ccc(Oc3ccccc3)cc2)Oc2c(NS(C)(=O)=O)cccc2C1=O
CC1(C(=O)NS(=O)(=O)c2ccccc2Cl)CCN1C(=O)c1ccccc1CCc1ccccc1 (centres undefined)
CC(=O)c1ccc(OCc2cc(C(=O)N3CCCCC3c3cccnc3)no2)cc1 (centres undefined)
Cc1ccc(-n2ncc3c(=O)[nH]c(SCC(=O)N4CCCc5ccccc54)nc32)cc1
CC1CCc2sc(C(=O)N/N=C/C3CCCCC3)cc2C1 (centres undefined)
C[C@@H]1CN([C@H](C)CO)C(=O)Cc2cc(NC(=O)Nc3ccccc3)ccc2O[C@@H]1CN(C)Cc1ccccc1
CCOC(=O)c1c(CN2CCOCC2)n(-c2ccccc2)c2ccc(O)cc12
CCOC(=O)c1oc2cccc(O)c2c1CN(Cc1ccccc1)C(C)=O
Cc1ccc(N2CC(C(=O)Nc3nc4ccc(S(C)(=O)=O)cc4s3)CC2=O)cc1 (centres undefined)
COc1ccc(Cl)cc1NC(=O)COC(=O)C1CC1
Cc1nn(CC(=O)NCC2CCCO2)c(C)c1[N+](=O)[O-] (centres undefined)
O=C(Nc1ccccc1)c1cc(C2CCCCN2C(=O)c2ccccc2)on1 (centres undefined)
CCOc1ccc(CCN2C(=O)C(=O)N([C@@H](CC(C)C)CN3CCC[C@@H]3CN3C(=O)C(=O)NC[C@@H]3Cc3ccccc3)C[C@@H]2Cc2ccc(O)cc2)cc1
COc1cc(C(=O)N2CCN(C/C=C/c3ccccc3)CC2)cc(OC)c1OC
Cc1cccc(NC(=S)NCC23C=CC(O2)C2C(=O)N(c4ccc(Cl)cc4)C(=O)C23)c1 (centres undefined)
CCCCC(=O)OC1CCC2C3CCc4cc(O)ccc4C3CCC12C (centres undefined)
CCOc1ccc2nc(NS(=O)(=O)Cc3ccccc3)sc2c1
CCCn1nnnc1NC(=O)c1cccs1
CCOC(=O)c1ccc(NC(=O)C2(c3ccc(Cl)cc3)CCCC2)cc1
CCCc1cc(=O)[nH]c(SCCOc2ccc(OCC)cc2)n1
O=C(c1ccc(S(=O)(=O)N2CCCCC2)cc1)N1CCN(Cc2ccc3c(c2)OCO3)CC1
COC(=O)C(Cc1ccc(O)cc1)N1Cc2ccccc2C1=O (centres undefined)
CC(C)Oc1cccc(C(=O)NC(=S)Nc2cccc(NC(=O)c3ccccc3Cl)c2)c1
Cc1cccc(C)c1NC(=O)CN1CCNCC1
O=C(NCCCN1CCOCC1)C(Sc1ccccc1)c1ccccc1 (centres undefined)
